{"source": "PubChem BioAssay AID441", "about": "(NMMLSC, 2006)", "note": "The campaign covered roughly 24,000 compounds. About 70 (0.3%) were called active. No stated cut-off is given here; in the data, active means inhibition above about 30%; inconclusive means no clear call, values can overlap the other calls; inactive means below that. This excerpt belongs to a sample that is enriched for actives."}
{"molecular_target": "N-formyl peptide receptor 2 (Homo sapiens) (UniProt P25090)", "sequence (P25090 whole entry, looked up)": "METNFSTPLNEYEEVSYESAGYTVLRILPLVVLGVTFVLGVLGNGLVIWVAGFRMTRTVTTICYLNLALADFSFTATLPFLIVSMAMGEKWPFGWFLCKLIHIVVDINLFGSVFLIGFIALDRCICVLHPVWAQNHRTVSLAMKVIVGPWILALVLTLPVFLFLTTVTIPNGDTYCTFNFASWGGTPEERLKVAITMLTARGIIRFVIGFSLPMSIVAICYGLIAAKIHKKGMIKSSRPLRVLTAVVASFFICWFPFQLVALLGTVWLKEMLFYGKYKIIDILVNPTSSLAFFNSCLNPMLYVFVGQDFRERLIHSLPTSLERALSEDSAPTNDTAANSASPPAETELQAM", "test": "small molecules displacing FPRL1 fluorescent ligand – cell-based, FPR counter-screen, flow cytometry, primary screen (AID 441);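 further: 0% = buffer alone and 100% = receptor blocker peptide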", "conditions": "FPRL1-expressing cells, fluorescent ligand binding inhibition, active compounds read high, concentration not given here"}
{"smiles": "COc1ccc(CCNC(=O)c2cc(-c3ccc4c(c3)OCO4)on2)cc1OC", "inhibition": "-0.8% (inactive)"}
{"smiles": "Cc1cc(N2C(=O)C(=O)/C(=C(/O)c3ccccc3)C2c2cccc(Br)c2)no1", "note": "(stereo not drawn)", "inhibition": "-8.1% (inactive)"}
{"smiles": "O=C(CCN1C(=O)c2ccncc2C1=O)Nc1ccc2c(c1)OCCO2", "inhibition": "9.6% (inactive)"}
{"smiles": "CC(C)COC(=O)C1C2C=CC3(CN(C(C)c4ccc(Br)cc4)C(=O)C13)O2", "note": "(stereo not drawn)", "inhibition": "17.2% (inactive)"}
{"smiles": "Cn1c(C(=O)N2CCC(C(N)=O)CC2)cc2c(=O)n(C)c3ccccc3c21", "inhibition": "-1.2% (inactive)"}
{"smiles": "CCOc1cccc(/C(O)=C2/C(=O)C(=O)N(CCOC)C2c2ccncc2)c1", "note": "(stereo not drawn)", "inhibition": "-3.8% (inactive)"}
{"smiles": "Cn1c(=O)c2[nH]c(NCC3CCCO3)nc2n(-c2ccccc2)c1=O", "note": "(stereo not drawn)", "inhibition": "-0.4% (inactive)"}
{"smiles": "O=C(Cn1nc(Cc2cccnc2)c2ccccc2c1=O)NCC1COc2ccccc2O1", "note": "(stereo not drawn)", "inhibition": "-7.3% (inactive)"}
{"smiles": "Cc1ccc(NC(=O)CN(C)S(=O)(=O)c2cnc[nH]2)cc1C", "inhibition": "-2.5% (inactive)"}
{"smiles": "CCOc1nc(OCC)nc(-n2cc(-c3ccccc3)nn2)n1", "inhibition": "3% (inactive)"}
{"smiles": "COc1ccc(-c2ccc(Nc3ccc(S(=O)(=O)N4CCCC4)cc3)nn2)cc1OC", "inhibition": "2.7% (inactive)"}
{"smiles": "COCCN1C(=O)c2oc3c(C)cc(C)cc3c(=O)c2C1c1cccc(O)c1", "note": "(stereo not drawn)", "inhibition": "-10.9% (inactive)"}
{"smiles": "COc1cc(C2C(C(=O)c3ccc(C)o3)=C(O)C(=O)N2Cc2cccnc2)ccc1O", "note": "(stereo not drawn)", "inhibition": "28.1% (inactive)"}
{"smiles": "O=C(CC1Oc2ccccc2NC1=O)NCCCN1CCN(Cc2ccccc2)CC1", "note": "(stereo not drawn)", "inhibition": "-1.8% (inactive)"}
{"smiles": "CCOC(=O)CNC(=O)CN1C(=O)CCSc2ccccc21", "inhibition": "-6.4% (inactive)"}
{"smiles": "CCCS(=O)(=O)N1CCC(C(=O)NCCCN(C)Cc2ccccc2)CC1", "inhibition": "-2.9% (inactive)"}
{"smiles": "O=C(NCc1ccco1)C1CCCN(S(=O)(=O)c2cnc[nH]2)C1", "note": "(stereo not drawn)", "inhibition": "0.2% (inactive)"}
{"smiles": "CN(C)/C=C1\\C=C(c2ccccc2)OC1=O", "inhibition": "-0.8% (inactive)"}
{"smiles": "CCn1cc(C(=O)NC2CCCCCC2)c(=O)c2cc(S(=O)(=O)N3CCCCC3)ccc21", "inhibition": "-5.2% (inactive)"}
{"smiles": "COc1ccc(N2C(=O)CCC(C(=O)N(C)C3CCCCC3)C2c2ccc(OC)c(OC)c2)cc1", "note": "(stereo not drawn)", "inhibition": "-4.6% (inactive)"}
{"smiles": "CCOc1ccc(OCC)c(NC(=O)C2CCN(S(=O)(=O)c3c(C)noc3C)CC2)c1", "inhibition": "30.8% (active)"}
{"smiles": "CCOc1ccc(C2C(C(=O)NC)=C(C)Nc3nc4ccccc4n32)cc1OC", "note": "(stereo not drawn)", "inhibition": "-2.9% (inactive)"}
{"smiles": "COc1ccc(NC(=O)C2CCCN(S(=O)(=O)c3cccc4cccnc34)C2)cc1", "note": "(stereo not drawn)", "inhibition": "-6% (inactive)"}
{"smiles": "Cc1cc(=O)n2nc(N3CCCC(C(=O)NCCC4=CCCCC4)C3)sc2n1", "note": "(stereo not drawn)", "inhibition": "3% (inactive)"}
{"smiles": "CCOC(=O)N1CCN(C(=O)c2ccc3nc4cc(Cl)ccc4c(=O)n3c2)CC1", "inhibition": "-10% (inactive)"}
{"smiles": "CCCNC(=O)C1CC(=O)N(c2ccc(OCC(=O)Nc3cccc(C)c3C)cc2)C1", "note": "(stereo not drawn)", "inhibition": "-4.6% (inactive)"}
{"smiles": "CC(=O)Nc1cc(C(=O)O)ccc1S(=O)(=O)c1ccc(Cl)cc1", "inhibition": "-2.1% (inactive)"}
{"smiles": "N#CCCN1CCN(S(=O)(=O)c2ccc(S(=O)(=O)N3CCCC3)cc2)CC1", "inhibition": "1.9% (inactive)"}
{"smiles": "O=C(CCN1C(=O)c2ccccc2C1=O)NCCN1CCOCC1", "inhibition": "3.1% (inactive)"}
{"smiles": "C=CCNC(=O)CSc1nc2sc(C)c(C)c2c(=O)[nH]1", "inhibition": "-8.9% (inactive)"}
{"smiles": "O=C(COC(=O)C12CC3CC(CC(C3)C1)C2)NCc1ccco1", "inhibition": "0.4% (inactive)"}
{"smiles": "COC(=O)c1cn(C)c2ccc(S(=O)(=O)N3CC(C)CC(C)C3)cc2c1=O", "note": "(stereo not drawn)", "inhibition": "8.5% (inactive)"}
{"smiles": "CC(=O)N(CC1CCCO1)C1(C(=O)NC2CCCC2)CCCCC1", "note": "(stereo not drawn)", "inhibition": "4% (inactive)"}
{"smiles": "O=C(CN1C(=O)CCS(=O)(=O)c2ccccc21)NCc1ccc(F)cc1", "inhibition": "1.5% (inactive)"}
{"smiles": "Cc1nnc(SCCCn2c(N3CCCCC3)nc3c2c(=O)[nH]c(=O)n3C)s1", "inhibition": "0.8% (inactive)"}
{"smiles": "COc1cc(C2C(C(=O)Nc3ccc(F)cc3)=C(C)Nc3nc(CCCO)nn32)cc(OC)c1OC", "note": "(stereo not drawn)", "inhibition": "-2.7% (inactive)"}
{"smiles": "O=C(NCc1ccco1)c1cccn2c(=O)c3cc(Br)ccc3nc12", "inhibition": "-9.9% (inactive)"}
{"smiles": "Cc1c(C(=O)Nc2ccccc2Cl)oc2ccc(S(=O)(=O)N3CCC4(CC3)OCCO4)cc12", "inhibition": "-12.5% (inactive)"}
{"smiles": "Cc1cccc(Nc2ccccc2C(=O)NCc2ccco2)c1C", "inhibition": "34.3% (active)"}
{"smiles": "O=C(Cc1nn[nH]n1)NCCC1=CCCCC1", "inhibition": "3.2% (inactive)"}
{"smiles": "CCOc1ccccc1NC(=O)C1CCN(S(=O)(=O)c2c(C)nn(C)c2C)CC1", "inhibition": "-6.7% (inactive)"}
{"smiles": "CCCn1cc(SCC(N)=O)c2ccccc21", "inhibition": "0.9% (inactive)"}
{"smiles": "CC1(C)Oc2ccc3ccc(=O)oc3c2/C(=C/NCCO)C1=O", "inhibition": "-5.7% (inactive)"}
{"smiles": "O=C(NCCCN1CCN(Cc2ccccc2)CC1)C1CCN(S(=O)(=O)N2CCCC2)CC1", "inhibition": "2% (inactive)"}
{"smiles": "COc1ccc(CCNC(=O)c2ccc3c(c2)NC(=O)C(N2CCOCC2)S3)cc1OC", "note": "(stereo not drawn)", "inhibition": "0.3% (inactive)"}
{"smiles": "CCOC(=O)c1nc(-c2ccc3c(c2)OCO3)[nH]c1C", "inhibition": "-7.4% (inactive)"}
{"smiles": "O=C(Nc1cccc(OCC(=O)N2CCOCC2)c1)C1CCCCC1", "inhibition": "-0.9% (inactive)"}
{"smiles": "CC1Cc2cc(/C(O)=C3\\C(=O)C(=O)N(CCN4CCOCC4)C3c3ccccc3F)ccc2O1", "note": "(stereo not drawn)", "inhibition": "30.8% (active)"}
{"smiles": "CC(C)C[C@H](NC(=O)Nc1cccc(C(F)(F)F)c1)C(=O)O", "inhibition": "2.8% (inactive)"}
{"smiles": "Cc1cc(NC(=O)c2cc(-c3cccs3)on2)nn1Cc1ccc(Cl)cc1", "inhibition": "2% (inactive)"}
{"smiles": "CCN1CCN(Cc2c(O)ccc3c(=O)c(-c4ccc(OC)c(OC)c4)c(C(F)(F)F)oc23)CC1", "inhibition": "-3.1% (inactive)"}
{"smiles": "COc1ccc(C2/C(=C(/O)c3ccccc3)C(=O)C(=O)N2c2ncccn2)cc1OC", "note": "(stereo not drawn)", "inhibition": "-2.7% (inactive)"}
{"smiles": "CCN(CCCNC(=O)C1CCN(S(=O)(=O)c2cnc[nH]2)CC1)c1ccccc1", "inhibition": "-1.3% (inactive)"}
{"smiles": "CCN1C(=O)/C(=C2/Sc3ccccc3N2CCCS(=O)(=O)O)SC1=S", "inhibition": "5.6% (inactive)"}
{"smiles": "O=C(CN1CCN(c2ccccc2F)CC1)c1ccc2c(c1)OCO2", "inhibition": "-9.1% (inactive)"}
{"smiles": "Cc1nnc(SCC(=O)N(C(C)C)C(C)C)nc1C", "inhibition": "-5.7% (inactive)"}
{"smiles": "O=C1NC(c2ccncc2)Nc2sc3c(c21)CCCC3", "note": "(stereo not drawn)", "inhibition": "0.8% (inactive)"}
{"smiles": "CCOC(=O)C1CCN(C(=O)C2CCN(S(=O)(=O)c3c(C)noc3C)CC2)CC1", "inhibition": "10.6% (inactive)"}
{"smiles": "CCOC(=O)c1cccc(NC(=O)CN(c2ccc(C)cc2)S(=O)(=O)c2c(C)noc2C)c1", "inhibition": "-3% (inactive)"}
{"smiles": "O=C(CC(NCCN1CCOCC1)C(=O)O)Nc1cccc(Cl)c1", "note": "(stereo not drawn)", "inhibition": "4.9% (inactive)"}
{"smiles": "CC1CN(C(=O)c2ccc3c(c2)OCO3)OC(c2ccccc2)O1", "note": "(stereo not drawn)", "inhibition": "5.6% (inactive)"}
{"smiles": "O=C(C1=C(O)C(=O)N(Cc2ccccc2)C1c1cccnc1)c1ccco1", "note": "(stereo not drawn)", "inhibition": "1.3% (inactive)"}
{"smiles": "CCCS(=O)(=O)Nc1c(C(=O)O)[nH]c2ccccc12", "inhibition": "2.1% (inactive)"}
{"smiles": "O=C(NCc1cccs1)c1ccc2c(c1)ncn2C1CCCC1", "inhibition": "2.8% (inactive)"}
{"smiles": "COC(=O)[C@H](C(C)C)n1c(C)c(C(C)=O)c(C(C)=O)c1C", "inhibition": "31.1% (active)"}
{"smiles": "COc1ccc(/C(O)=C2/C(=O)C(=O)N(CC3CCCO3)C2c2ccc(OC)c(OC)c2)cc1", "note": "(stereo not drawn)", "inhibition": "-7.5% (inactive)"}
{"smiles": "CCCCOC(=O)Nc1nccs1", "inhibition": "-2.9% (inactive)"}
{"smiles": "COc1ccc(CC(NC(C)=O)C(=O)NC2CCN(C(=O)Nc3ccc(C#N)cc3)CC2)cc1OC", "note": "(stereo not drawn)", "inhibition": "17.9% (inactive)"}
{"smiles": "c1cc(-c2nn[nH]n2)ccc1CN1CCCCC1", "inhibition": "-4.3% (inactive)"}
{"smiles": "Cn1c(CNC(=O)C(C)(C)C)nc2ccccc21", "inhibition": "-0.3% (inactive)"}
{"smiles": "COc1ccc(C(=O)Nc2nncs2)c(OC)c1", "inhibition": "0% (inactive)"}
{"smiles": "CN(C)S(=O)(=O)c1ccc(Oc2ccc(S(=O)(=O)N(C)C)cc2)cc1", "inhibition": "0.3% (inactive)"}
{"smiles": "COc1cccc(C(CC(=O)NCCN2CCOCC2)NS(=O)(=O)c2ccc(C)cc2)c1OC", "note": "(stereo not drawn)", "inhibition": "0.8% (inactive)"}
{"smiles": "CCOc1ccccc1C1CC(c2ccccc2)Nc2nc(N)nn21", "note": "(stereo not drawn)", "inhibition": "0.2% (inactive)"}
{"smiles": "CCOc1ccc(OCC)c(NC(=O)CN(C)S(=O)(=O)c2cccc3nsnc23)c1", "inhibition": "-4.8% (inactive)"}
{"smiles": "CC1=Nn2c(nnc2-c2ccccc2)SC1", "inhibition": "4.7% (inactive)"}
{"smiles": "CCn1c(SCC(=O)Nc2ccccc2F)nc2c(c1=O)SC(C)C2", "note": "(stereo not drawn)", "inhibition": "4.3% (inactive)"}
{"smiles": "CCCN(CCC)CCNC(=O)c1cc2c(C)nc3ccccc3c2o1", "inhibition": "4.8% (inactive)"}
{"smiles": "COCCCN1C(=O)C(=O)/C(=C(/O)c2ccc3c(c2)CC(C)O3)C1c1cccnc1", "note": "(stereo not drawn)", "inhibition": "28.3% (inactive)"}
{"smiles": "COc1ccc(NS(=O)(=O)c2ccc(NC(C)=O)cc2)cc1OC", "inhibition": "6% (inactive)"}
{"smiles": "COc1cccc(OCC(O)CN2CCN(CCO)CC2)c1", "note": "(stereo not drawn)", "inhibition": "2.6% (inactive)"}
{"smiles": "CCOC(=O)Nc1ccccc1N1C(=O)c2ccccc2C1=O", "inhibition": "-0.1% (inactive)"}
{"smiles": "Cc1cc(C)cc(N(CC(=O)NCC2CCCO2)S(=O)(=O)c2c(C)noc2C)c1", "note": "(stereo not drawn)", "inhibition": "3.6% (inactive)"}
{"smiles": "O=c1c2ccccc2[nH]c(=S)n1CCN1CCC(=C(c2ccc(F)cc2)c2ccc(F)cc2)CC1", "inhibition": "-11% (inactive)"}
{"smiles": "C/C(=N\\O)C1(C)N(O)C(C)(C)C(c2ccc(Br)cc2)=[N+]1[O-]", "note": "(stereo not drawn)", "inhibition": "1.1% (inactive)"}
{"smiles": "CCOC(=O)C1CCN(C(=O)Cc2c(C(=O)O)[nH]c3ccccc23)CC1", "inhibition": "0.3% (inactive)"}
{"smiles": "O=C1CCc2cc(S(=O)(=O)N3CCC(C(=O)NCc4ccccc4Cl)CC3)ccc2N1", "inhibition": "-0.3% (inactive)"}
{"smiles": "Cc1cc(C)c2c(n1)nn1c(N3CCOCC3)cc(C)nc21", "inhibition": "-1.1% (inactive)"}
{"smiles": "COc1ccc(-c2nnc(SCC(=O)NC3CCCCC3)o2)cc1OC", "inhibition": "2.7% (inactive)"}
{"smiles": "Cc1ccc(S(=O)(=O)n2nc(OC(=O)C(C)(C)C)cc2N)cc1", "inhibition": "-2.2% (inactive)"}
{"smiles": "Cc1ccc(-n2nc3cc(Cl)c(NC(=O)c4ccco4)cc3n2)cc1", "inhibition": "-4.7% (inactive)"}
{"smiles": "O=C1NC2(CCCCC2)N=C1c1ccccc1", "inhibition": "-5.4% (inactive)"}
{"smiles": "CC1C=CCC2C(=O)N(c3cccc(C(=O)N4CCCCCC4)c3)C(=O)C12", "note": "(stereo not drawn)", "inhibition": "-6.5% (inactive)"}
